Over roughly 33,000 sequences, “E-score (-0.5 to 0.5)” has its median near -0.015; the highest 2% begin near 0.3. Many of the other results were omitted from the sample, so the highest values are more common in it than they were.
target: T1, Abf1 (UniProt P14164); test: PBM E-score (8-mer binding enrichment) (E-score (-0.5 to 0.5)); higher = stronger / more preferred TF binding; settings: protein concentration: 200 nM; construct: GST-full length
T1 sequence: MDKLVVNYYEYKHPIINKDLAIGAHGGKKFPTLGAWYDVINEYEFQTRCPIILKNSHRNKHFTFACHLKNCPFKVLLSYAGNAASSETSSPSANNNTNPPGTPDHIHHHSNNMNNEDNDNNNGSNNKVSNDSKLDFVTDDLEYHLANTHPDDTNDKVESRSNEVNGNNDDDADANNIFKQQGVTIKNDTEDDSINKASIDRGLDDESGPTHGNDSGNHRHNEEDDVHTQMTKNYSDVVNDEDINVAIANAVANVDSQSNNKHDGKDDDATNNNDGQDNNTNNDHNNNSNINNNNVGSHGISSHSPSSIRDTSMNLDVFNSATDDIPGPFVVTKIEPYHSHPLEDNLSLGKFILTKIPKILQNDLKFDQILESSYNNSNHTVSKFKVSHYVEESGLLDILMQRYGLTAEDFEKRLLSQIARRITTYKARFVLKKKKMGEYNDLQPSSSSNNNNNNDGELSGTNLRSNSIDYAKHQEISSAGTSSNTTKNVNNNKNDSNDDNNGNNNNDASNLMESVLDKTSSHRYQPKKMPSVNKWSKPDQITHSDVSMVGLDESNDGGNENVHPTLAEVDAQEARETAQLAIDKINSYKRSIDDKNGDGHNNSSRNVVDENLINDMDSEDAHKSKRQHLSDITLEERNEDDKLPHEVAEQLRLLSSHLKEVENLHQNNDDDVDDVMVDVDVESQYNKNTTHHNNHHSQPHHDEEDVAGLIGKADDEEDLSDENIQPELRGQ
Description: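 Universal 'all 10-mer' protein binding microarrays (Agilent AMADID 015681) probed with GST-tagged S. cerevisiae TFs (full-length or DBD) made by in vitro transcription/translation (PURExpress), about 100-200 nM. Bound TF was detected with fluorescent anti-GST. Each ungapped 8-mer (which stands for itself and its reverse complement) is scored by the PBM enrichment score (E-score), a modified Wilcoxon-Mann-Whitney statistic from -0.5 to +0.5, computed with the Universal PBM Analysis Suite. Scale: above 0.35 generally sequence-specific binding.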

| Sequence | PBM E-score |
| --- | --- |
| CACGGCTA | 0.307 |
| CAAGAACG | 0.123 |
| ACGCACCA | -0.101 |
| CCGACGAA | 0.205 |
| CACACGGA | 0.0992 |
| CTAAGTGC | -0.0207 |
| GAGCGATA | 0.223 |
| GTGATCTA | 0.407 |
| GACGACGA | 0.251 |
| TACCGTCA | 0.262 |
| ATGATTGC | 0.0463 |
| ACGAAAAC | 0.316 |
| CAGTACCC | -0.0706 |
| TGACGTCA | 0.314 |
| AGCTTGAC | -0.245 |
| GATGACGA | 0.265 |
| CCACGATA | 0.143 |
| CTTACGAC | 0.103 |
| ACGACGAA | 0.373 |
| GCATATGA | 0.028 |
| CGCCAGAA | -0.0306 |
| GACTTCTC | 0.167 |
| GCCTACGA | 0.239 |
| ACTTATCA | 0.231 |
| CCGAAGGA | -0.29 |

| Sequence | PBM E-score |
| --- | --- |
| ATGTTCGC | 0.00598 |
| GCAGAACA | -0.122 |
| ACTCTTAA | -0.0406 |
| CCTCACTC | 0.0309 |
| GGACCGCA | -0.155 |
| CTGCACGA | 0.303 |
| AAACTTCT | 0.211 |
| CGGCCTAA | -0.0583 |
| ACGTCAAT | 0.116 |
| GAGTGATC | 0.327 |
| TGATGTAA | 0.145 |
| CGAGGATA | 0.0582 |
| ACGTGACG | 0.201 |
| AAATGGAG | 0.0525 |
| CGATGATA | 0.305 |
| GAGAGGCA | -0.176 |
| ATGTCACG | 0.437 |
| GGGCTACC | -0.186 |
| ACAGGGGG | -0.357 |
| ACTTCGTA | 0.297 |
| GCACACGC | -0.209 |
| AAGGTCGC | 0.0476 |
| AAATCACT | 0.374 |
| CTACCTTC | 0.0107 |
| TATTTCGA | 0.272 |

| Sequence | PBM E-score |
| --- | --- |
| GTTGATCA | 0.298 |
| ATGACTAA | 0.146 |
| ACCACTGG | -0.103 |
| GGATATCA | 0.247 |
| CTGATTTA | 0.0199 |
| GAAATGAC | 0.312 |
| CATCATGG | 0.101 |
| CGAAGGGA | -0.118 |
| CCGTGCAC | 0.31 |
| GATCTTGC | 0.0639 |
| ACCTGCGT | -0.045 |
| GATTATTA | 0.0366 |
| CGCTCACA | -0.0723 |
| CACAACGC | -0.174 |
| GGATATAA | 0.298 |
| CTCGTGTA | 0.157 |
| CAACCAGG | -0.288 |
| CGGCGCCC | -0.143 |
| ACGCACAC | 0.0964 |
| CGGGGAGC | -0.00752 |
| AGAGTGAG | 0.0964 |
| AATTCCGT | 0.115 |
| CGTTATAA | 0.149 |
| CGACGAAC | 0.168 |
| AATTTCGA | 0.00012 |

| Sequence | PBM E-score |
| --- | --- |
| AGTATAAA | 0.252 |
| CACGCAGC | 0.00826 |
| GGCCCTTA | -0.233 |
| AGTGATGA | 0.366 |
| AATGCCTA | -0.212 |
| GCGCACGA | 0.0514 |
| CCTCCCAG | -0.196 |
| GAGCTGCC | -0.0575 |
| GGACGTCA | 0.0888 |
| CCGTACTA | 0.338 |
| ACGACGGG | 0.304 |
| GTCATCAA | 0.31 |
| GCGGGAGC | -0.288 |
| GGACGACA | 0.299 |
| ACCACGAA | 0.0971 |
| CTACGGAA | 0.139 |
| GGGTAGAA | -0.0486 |
| GTAAGTGA | 0.208 |
| GTCATTAA | 0.385 |
| CAGTCGGG | 0.0146 |
| AGATGATC | 0.176 |
| TCGTATAA | 0.4 |
| GATGATGA | 0.223 |
| AATCGTAT | 0.297 |
| AATGTTGC | 0.00562 |

| Sequence | PBM E-score |
| --- | --- |
| CTGATGAC | 0.203 |
| CATCGCGA | 0.2 |
| ATCGTACC | 0.0609 |
| CATAGAAA | 0.105 |
| GCGCAACA | -0.123 |
| ACTGATAA | 0.126 |
| CACGTACA | 0.0758 |
| GTAATCAC | 0.141 |
| CGGTGATC | 0.214 |
| AACAGAGA | -0.09 |
| ATCACGAT | 0.26 |
| CTCACTAC | 0.203 |
| ACCCGGAG | -0.0473 |
| ATGACAAC | 0.343 |
| CGTACAGA | 0.308 |
| CGGTCGCC | -0.00137 |
| GAACAATC | 0.0605 |
| GGTGATAA | 0.404 |
| GCCGTGCA | 0.223 |
| AGTACGTC | 0.125 |
| CCACTACA | -0.0773 |
| AGTCCACC | -0.0728 |
| GGGTGCTA | -0.118 |
| TACACCCA | -0.015 |
| AGAAACGC | -0.132 |

| Sequence | PBM E-score |
| --- | --- |
| GAGTGCCA | -0.212 |
| ATAGTGGG | -0.075 |
| ACGGTCGC | 0.134 |
| CGCGGGAC | -0.172 |
| AATGTGCA | 0.0308 |
| CGCCGTCC | 0.308 |
| CGGGCGCA | -0.146 |
| CGCCTGTA | -0.234 |
| GCATGATA | 0.268 |
| GCTGACAA | 0.0133 |
| TATGATCA | 0.309 |
| TCGAACGA | 0.236 |
| ACGTCACT | 0.39 |
| CGAAAGGA | 0.191 |
| AAAGGCAG | 0.17 |
| GCCATGAA | -0.0667 |
| CAGTGAGA | 0.0837 |
| ATCATTAC | 0.262 |
| AGTCGCTC | -0.106 |
| GAACACAA | -0.0576 |
| ACCGTAGG | 0.0666 |
| ACAACTTA | 0.0805 |
| AATGATGG | 0.0838 |
| TCTCGAGA | 0.302 |
| ACGATGAC | 0.264 |

| Sequence | PBM E-score |
| --- | --- |
| ATTCTATC | 0.127 |
| AGGGGTAT | -0.179 |
| CGTATGAC | 0.334 |
| GACGAATA | 0.232 |
| AGTGATCA | 0.416 |
| ACGCGCCT | -0.0785 |
| AATGACCA | 0.256 |
| GATATCGC | 0.341 |
| CCTGATGA | 0.139 |
| CTGTCACA | 0.138 |
| ATTTTCCG | 0.1 |
| ACGAAGTC | 0.152 |
| GGCGACAA | 0.0843 |
| CCTACGAA | 0.253 |
| ATTACGAA | 0.281 |
| ATTATACG | 0.331 |
| GCGACGAC | 0.098 |
| ACTTACGC | -0.0756 |
| AGACGATA | 0.27 |
| ATACGTGG | 0.155 |
| AAGATCGG | -0.163 |
| TACAGCTA | -0.41 |
| AAAGAGGA | -0.237 |

— the supplement of paper PMC3334620
